From article PMC5700166 come the findings set out here.

In the assay the target is T1, GST-Dm-Relish (Drosophila melanogaster, UniProt Q94527 99-473).
T1 sequence: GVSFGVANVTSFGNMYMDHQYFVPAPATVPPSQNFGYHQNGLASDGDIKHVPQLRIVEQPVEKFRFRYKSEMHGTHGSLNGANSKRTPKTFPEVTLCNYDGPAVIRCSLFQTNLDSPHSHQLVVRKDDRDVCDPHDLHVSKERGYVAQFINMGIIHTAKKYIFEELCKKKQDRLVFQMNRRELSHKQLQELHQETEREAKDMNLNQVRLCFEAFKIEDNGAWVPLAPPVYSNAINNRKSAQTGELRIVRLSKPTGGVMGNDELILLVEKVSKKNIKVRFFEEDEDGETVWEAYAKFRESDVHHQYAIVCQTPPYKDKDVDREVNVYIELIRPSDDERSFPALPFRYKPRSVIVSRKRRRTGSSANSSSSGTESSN
Briefly: protein-binding microarray (PBM); PBM: ~300 nM protein, 6 mM HEPES pH 7.8, 80 mM KCl, 0.5 mM EDTA, 0.5 mM EGTA, 6% glycerol, 35 ng/ul poly-dIdC, 1% milk, 1 h, room temperature; Ap Aiptasia and Nv Nematostella (sea anemones) / Co Capsaspora / Aq Amphimedon (sponge) / Dm Drosophila / Hu human; RHD is the Rel homology domain; high values mean tight binding. The settings on record: dsDNA, one strand shown.
“CCGATTAACATCAGTGGTTACCATGATGTTAATCGGGTCTTGATTCGCTTGACGCTGCTG” came in with a binding signal of 2.13 z-score.

For “CCGATTAACATCACTATTGTACATGATGTTAATCGGGTCTTGATTCGCTTGACGCTGCTG”, the binding signal came to 1.29 z-score.

“CCGATTAACATCAGTAAAATCCATGATGTTAATCGGGTCTTGATTCGCTTGACGCTGCTG” displayed a binding signal of 1.44 z-score.

“CCGATTAACATCAGGGTGTAGTTTGATGTTAATCGGGTCTTGATTCGCTTGACGCTGCTG” came in with a binding signal of 1.07 z-score.

“CCGATTAACATCACCCATTTCCGTGATGTTAATCGGGTCTTGATTCGCTTGACGCTGCTG” yielded a binding signal of 1.34 z-score.

On to “CCGATTAACATCACAAGAATTCCTGATGTTAATCGGGTCTTGATTCGCTTGACGCTGCTG”, for which the binding signal was found to be 1.19 z-score.

In the case of “CCGATTAACATCACGTAAACTCCTGATGTTAATCGGGTCTTGATTCGCTTGACGCTGCTG”, the binding signal came out at 1.72 z-score.

For “CCGATTAACATCACGTAGTTTCCTGATGTTAATCGGGTCTTGATTCGCTTGACGCTGCTG”, the binding signal stood at 1.46 z-score.

The sequence “CCGATTAACATCACAATAACGGGTGATGTTAATCGGGTCTTGATTCGCTTGACGCTGCTG” came in with a binding signal of 1.63 z-score.

On to “CCGATTAACATCACAAAAAATTTTGATGTTAATCGGGTCTTGATTCGCTTGACGCTGCTG”, for which the binding signal was 2.12 z-score.

Sequence “CCGATTAACATCAGCGTGACTTTTGATGTTAATCGGGTCTTGATTCGCTTGACGCTGCTG” returned a binding signal of 1.47 z-score.

“CCGATTAACATCACAAATTTTCCTGATGTTAATCGGGTCTTGATTCGCTTGACGCTGCTG” returned a binding signal of 2.01 z-score.

In the case of “CCGATTAACATCACGTGAATTCCTGATGTTAATCGGGTCTTGATTCGCTTGACGCTGCTG”, the binding signal is 2.84 z-score.

“CCGATTAACATCACCCACGAGGGTGATGTTAATCGGGTCTTGATTCGCTTGACGCTGCTG” showed a binding signal of 1.29 z-score.

In turn, “CCGATTAACATCAGGAAATAACATGATGTTAATCGGGTCTTGATTCGCTTGACGCTGCTG” gave a binding signal of 2.04 z-score.

“CCGATTAACATCACCCACGACGATGATGTTAATCGGGTCTTGATTCGCTTGACGCTGCTG” showed a binding signal of 1.04 z-score.

“CCGATTAACATCAGGAAAAAAACTGATGTTAATCGGGTCTTGATTCGCTTGACGCTGCTG” yielded a binding signal of 1.23 z-score.

Consider “CCGATTAACATCACCATTATAGGTGATGTTAATCGGGTCTTGATTCGCTTGACGCTGCTG”, for which the binding signal is 1.48 z-score.

Consider “CCGATTAACATCAGGAATGTACATGATGTTAATCGGGTCTTGATTCGCTTGACGCTGCTG”, for which the binding signal came to 4.12 z-score.

The sequence “CCGATTAACATCACGTTTTTTCCTGATGTTAATCGGGTCTTGATTCGCTTGACGCTGCTG” came in with a binding signal of 1.57 z-score.

Sequence “CCGATTAACATCAGAGTAATTCCTGATGTTAATCGGGTCTTGATTCGCTTGACGCTGCTG” displayed a binding signal of 2.26 z-score.

In the case of “CCGATTAACATCAAAAATTCCATTGATGTTAATCGGGTCTTGATTCGCTTGACGCTGCTG”, the binding signal was 1.66 z-score.

The sequence “CCGATTAACATCAGGAAATCACATGATGTTAATCGGGTCTTGATTCGCTTGACGCTGCTG” registered a binding signal of 7.1 z-score.

In turn, “CCGATTAACATCACGTACATTCCTGATGTTAATCGGGTCTTGATTCGCTTGACGCTGCTG” came in with a binding signal of 1.63 z-score.
